Source: PubChem BioAssay (National Center for Advancing Translational Sciences (NCATS))
LASV entry inh – qHTS for Inhibitors of binding or entry into cells for Lassa Virus | Lassa virus pseudotype entry inhibition, cell reporter | Potency, µM (highest dose often 37.9 µM), for the others: at the top dose activity change, negative = inhibition, actives largely listed as inhibitors | 300,000 compounds, 1.2% hits; calls by dose curve; tested in HEK293 cells; note: potency is the fitted concentration of half-maximal effect; nearly all actives have a fitted effect of over 50% in size
FMDV antiviral – High Throughput Screening for Foot and Mouth Disease Virus Antivirals | 410,000 compounds, 1.2% hits | Potency, µM (titrated, usually from 57.9 µM), for inactives: top-dose activity change, negative = inhibition, most hits filed as inhibitors | FMDV antiviral cell-based qHTS; calls by dose curve; tested in HEK293T cells; note: read-out not given here; potency is the fitted concentration of half-maximal effect; nearly all actives have a fitted effect of over 45% in size
VACV mCherry inh – qHTS for Stage-Specific Inhibitors of Vaccinia Orthopoxvirus: mCherry Reporter Primary qHTS | 310,000 compounds, 0.63% hits | Potency, µM (top dose mostly 36.5 µM), for inactives: at the top dose activity change, negative = inhibition, usual class: inhibitors | Vaccinia virus mCherry reporter infection, fluorescence; calls by dose curve; tested in A549 cells; note: potency is the fitted concentration of half-maximal effect; nearly all actives have a fitted effect of over 35% in size
Vaccinia Venus – qHTS for Stage-Specific Inhibitors of Vaccinia Orthopoxvirus: Venus Reporter Primary qHTS; Vaccinia virus Venus reporter expression, fluorescence; Potency, µM (highest dose often 36.5 µM), for inactives: at the top dose activity change, negative = inhibition, most hits filed as inhibitors; 330,000 compounds, 0.46% hits; AID 720580, 2013; calls by dose curve; tested in A549 cells; note: potency is the fitted concentration of half-maximal effect; nearly all actives have a fitted effect of over 30% in size
Marburg entry inh – qHTS for inhibitors of binding or entry into cells for Marburg Virus. 300,000 compounds, 1.8% hits. Potency, µM (titrated, usually from 37.8 µM), inactives show at the highest dose activity change, negative = inhibition, actives largely listed as inhibitors. Marburg virus pseudotyped entry inhibition, cell reporter; calls by dose curve; tested in HEK293 cells; note: potency is the fitted concentration of half-maximal effect
HCMV antiviral – qHTS Assay for inhibitors of the human cytomegalovirus (HCMV); HFF cells, HCMV-luciferase reporter, 72 h; stronger effect = lower value; AID 1259415, 2018; activity change, negative = inhibition, % at 57.5 µM; 410,000 compounds, 4.5% hits; in the data active = activity change below about -60%; inconclusive = no clear call, values can overlap the other calls; inactive = above about -39%
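Human foreskin fibroblasts infected with luciferase-reporter HCMV at MOI 1 PFU/cell, compounds at two doses. Luciferase measured 72 h post infection; normalized to buffer-only basal and Salinomycin (10uM) controls.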
Numbers without * were called inactive; i = inactive; ? = inconclusive; . = no result shown; ! = not confirmed by another sample; [ ] = another dose, or the depositor's remark. Compounds with a hit are over-represented: about 6.5% of the library has one in this group of screens. % is set by controls: 0 for no effect and ±100 for the full control effect.

SMILES	LASV entry inh	FMDV antiviral	VACV mCherry inh	Vaccinia Venus	Marburg entry inh	HCMV antiviral
Cc1cc(C)c2c(CCl)cc(=O)oc2c1	?	28µM*	-20%	?	?	-95*
CC1CCCCN1CCCNC(=O)c1cc(Sc2ccc(Cl)cc2)nc2ccccc12 (stereo not given)	26%[46.1 µM]	-17%	-28%	-28%	.	-21
COc1ccc(-c2csc(NC(=S)NC(=O)/C=C/c3ccco3)n2)cc1Br	?	-9%	-3%	?	-14%[46.1 µM]	-73*
CCOc1ccc(NS(=O)(=O)c2cccc(C(=O)N3CCN(C/C=C/c4ccccc4)CC3)c2)cc1	?	28µM*	i	?	?	?
Cc1nc(C)c(C(=O)NN=Cc2ccc(N(CCCl)CCCl)cc2)s1	7.1µM*	-15%	i	-25%	?	-28
Cc1ccc(OCC(=O)N/N=C\c2cn(C)c3ccccc23)c([N+](=O)[O-])c1	?	-14%	.	.	?	22
O=C(NCCC1=CCCCC1)c1ccc(Cl)c(S(=O)(=O)N2CCCCC2)c1	.	?	.	.	.	-81*
C#CCCCO/N=C1\C[C@@H](O)[C@@H](O)[C@@H]2[C@@H]3C(=O)N(C4CCCCC4)C(=O)[C@@H]3CC[C@@H]12	.	.	.	.	43%[14.2 µM]	.
O=C(N/N=C/c1sc2ccccc2c1O)c1cccc2ccccc12	?	28%	?	?	14µM*	-104*
Cc1ccc(CN2CCC(CNC(=O)c3cc4ccc5cccnc5c4[nH]3)CC2)cc1	?	-29%	?	?	.	-106*
COC(=O)[C@@H]1CCCN1Cc1ccc2c(c1)CN(Cc1ccc(OC)c(C)c1)CCO2	.	2%	-7%	9%	.	.
O=C(COc1ccc(F)cc1Br)Nc1ccccc1N1CCCC1	.	?	-8%	0%	.	-2
COc1ccc(NC(=O)N2c3ccc(OC)cc3[C@@H](NS(C)(=O)=O)[C@H](C)[C@H]2c2ccccc2)cc1	.	.	.	.	.	-20
Cc1nn(-c2ccccc2)c(C)c1C(=O)OC(C)C(=O)NC1CCCCC1 (stereo not given)	5µM*	?	i	-14%	?	-36
O=C(NC(=S)NNC(=O)c1cnccn1)c1ccc(Cl)cc1	-22%	24%	-20%[7.34 µM]	-14%[7.34 µM]	-15%[46.1 µM]	94
CCOc1cc(CNc2ccc3c(c2)OCCO3)cc(Br)c1OC	?	25µM*	?	?	?	-86*
COc1ccc(O)c(/C=N/NC(=O)c2cccc(N3CCCC3=O)c2)c1	?	23%	2.5µM*	-16%	?	54
O=C(Nc1ccc(OC(=O)N2CCCC2)cc1)N1CCOCC1	7%	0%	-17%	-1%	9%	10
Cc1ccc(O)c(C(=O)c2cnc3c(c2)c(C)nn3C)c1	?	-29%	-10%	-5%	-29%[46.1 µM]	-17
CC(NC(=O)C1CCOCC1)c1nnc2n1CCN(Cc1ccc3ccccc3c1)CC2 (stereo not given)	.	-17%	-15%	-2%	.	.
CCCCC(=O)N/N=C/c1ccc(Sc2cccc3cccnc23)o1	?	-10%	.	?	9%	73
COC(=O)CSC1=C(C#N)C(c2ccc(C)o2)CC(=O)N1 (stereo not given)	?	-20%	-3%	-25%	1.8µM*	-21
CCN(c1ccccc1)c1cc2ccccc2c(=O)[nH]1	2%	2%	-26%	-15%	-2%[46.1 µM]	-64*
O=[N+]([O-])c1ccc2c(c1)-c1ccccc1C2=NO	9%	-5%	-15%	-20%	?	-70*
CCCS(=O)(=O)c1ncc(Cl)c(C(=O)N2CCN(c3ccc(OC)cc3)CC2)n1	?	-12%	-16%[7.34 µM]	-9%[7.34 µM]	.	-103*
Cc1cc(C)c(NC(=O)c2ccc3nc(C(C)C)oc3c2)c(C)c1	-12%[46.1 µM]	-9%	-5%	13%	.	-15
